# This is a sample that favours compounds with a hit; in the whole collection about 3.5% have one here.
# FBW7 activator = FBW7 E3 ligase activators, primary screen, biochemical, AlphaScreen, human; normalized activity (activation), % at 26.1 µM; F-box/WD repeat-containing protein 7 (Homo sapiens), Q969H0; 650,000 compounds, 0.13% hits; AlphaScreen FBW7–phospho-cyclin E peptide binding, activator screen; in the data active = normalized activity above about 1.9%;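 note: purified mutant Fbw7 with reduced substrate affinity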
# MITF inh = MITF inhibitors, primary screen, biochemical, AlphaScreen, human; AlphaScreen MITF homodimerization, bead proximity signal; 650,000 compounds, 0.91% hits; inhibition, % at 2.6 µM; in the data active = inhibition above about 50%;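 note: 0% = vehicle wells with protein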
# TEAD-YAP inh = TEAD-YAP interaction inhibition, primary screen, TEAD-YAP interaction inhibitor project, luminescence, HEK-TIYL cells; TEAD-Gal4/YAP UAS-luciferase luminescence; inhibition, % at 9.12 µM; 640,000 compounds, 1.4% hits; in the data active = inhibition above about 32%;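 note: 0% = median of test compound wells and 100% = reference inhibitor wells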
# GPR151 activ = activators of human GPR151, primary screen, cell-based, PathHunter beta-arrestin, luminescence | activation, % at 11.2 µM | 650,000 compounds, 1% hits | PathHunter beta-arrestin GPR151 cells | AID 1508602, 2020; in the data active = activation above about 4.9%;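 note: 0% = median of compound wells and 100% = cells with positive control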
# Target sequence (Q8TDV0 whole entry, looked up): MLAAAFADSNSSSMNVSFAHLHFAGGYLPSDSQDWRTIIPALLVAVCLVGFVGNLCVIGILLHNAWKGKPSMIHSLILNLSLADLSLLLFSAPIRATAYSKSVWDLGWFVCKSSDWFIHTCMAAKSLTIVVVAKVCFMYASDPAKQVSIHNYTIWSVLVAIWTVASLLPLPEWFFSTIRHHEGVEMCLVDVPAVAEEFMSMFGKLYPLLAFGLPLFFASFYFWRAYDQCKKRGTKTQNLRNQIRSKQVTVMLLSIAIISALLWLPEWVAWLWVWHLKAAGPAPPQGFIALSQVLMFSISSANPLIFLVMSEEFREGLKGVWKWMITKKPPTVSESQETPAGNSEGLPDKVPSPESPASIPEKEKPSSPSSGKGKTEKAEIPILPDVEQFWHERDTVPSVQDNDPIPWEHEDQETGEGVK
# MITF confirm = MITF inhibitors, retest of hits, confirmation, biochemical, AlphaScreen, triplicate. shares compounds with MITF inh. AlphaScreen MITF homodimerization, biotin/His-MITF beads. inhibition, % at 2.6 µM. 4,700 compounds, 16% hits. AID 1259372, 2018;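 active = inhibition above a cutoff derived from the DMSO control wells, cut at about 28% in these data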;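 note: 0% = MITF dimer wells with DMSO only; inhibitors lower the bead chemiluminescence by keeping MITF from dimerizing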
# AS interf DR = AlphaScreen optical interference compounds, dose response, counter-screen, biochemical, HTS; IC50, µM; 480 compounds, 6% hits; shares compounds with MITF inh; AlphaScreen optical interference counterscreen, cell-free; call rule not given here
# AlphaScreen intf2 = AlphaScreen optical interference compounds, counter-screen for MITF inhibitor project, biochemical, triplicate. shares compounds with MITF inh. LysRS AlphaScreen counterscreen, signal interference. inhibition, % at 2.6 µM. 4,700 compounds, 7.6% hits. AID 1259376, 2018;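 active = inhibition above a cutoff derived from the DMSO control wells, cut at about 30% in these data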
# * marks the source's active call; other numbers are inactive results; / = not tested or not shown.
SMILES,FBW7 activator,MITF inh,TEAD-YAP inh,GPR151 activ,MITF confirm,AlphaScreen intf2,others
O=C(c1ccc2nc(-c3ccco3)c(-c3ccco3)nc2c1)N1CCSCC1,-0.4,87.2*,14.7,-0.5,72.3*,7.0,AS interf DR=>6.48
CCOC(=O)c1sc2nc(SCC(=O)c3ccccc3)n(Cc3ccc(Cl)cc3)c(=O)c2c1C,-0.1,0.4,-8.5,-0.7,/,/,
CCOc1ccc(-n2nnnc2CN2CCN(C(=O)NCCc3ccccc3)CC2)cc1,0.1,-0.7,6.3,0.5,/,/,
Clc1ccc(OCCCCn2ccnc2)cc1Cl,-0.2,54.8*,-1.3,-1.5,12.6,16.9,
CC1(C)CC(=O)C2=C(C1)Nc1c(c(=O)[nH]c(=O)n1Cc1ccccc1)C2c1ccccc1 (configuration not stated),0.2,9.0,6.1,0.2,/,/,
CN(C)CCCn1c(SCc2ccccc2)nnc1-c1ccncc1,-0.1,72.8*,-8.3,0.4,9.4,10.7,
CC(C)N(Cc1nc(-c2ccccc2)no1)C(=O)CN1C(=O)c2ccccc2C1=O,0.1,1.4,-2.8,0.0,/,/,
c1cn2cc(Cc3nnc4n3CCC4)nc2s1,-1.0,79.7*,13.6,0.2,13.4,26.7,
COc1ccc(OC)c(CN2CCC(C(=O)NC(C)c3ccccc3)CC2)c1 (configuration not stated),-0.1,52.2*,-4.6,-0.9,8.4,20.5,
NNC(=O)c1cc(-c2ccc(Cl)cc2)n[nH]1,0.0,56.5*,-12.0,1.3,-1.8,-2.6,
C=CCN1C(=O)NC(=O)/C(=C/C=C/c2ccco2)C1=O,0.0,26.0,8.8,1.6,/,/,
CN(C)[C@@H]1C(=O)C(C(=O)NCN2CCCC2)=C(O)[C@@]2(O)C(=O)C3=C(O)c4c(O)cccc4[C@@](C)(O)[C@H]3C[C@@H]12,-0.5,75.2*,-1.6,0.1,80.6*,21.5,AS interf DR=>6.48
COc1ccc(CN(C)CCc2ccccn2)c(OC)c1,0.1,77.0*,2.2,-1.4,4.3,3.4,
O=C1CN(C(=O)COC(=O)c2c3c(nc4ccccc24)CCC3)c2ccccc2N1,-0.2,71.8*,-0.7,2.4,18.9,14.7,
CN1CCC(N(C)CC(O)COCc2ccccc2F)CC1 (configuration not stated),0.5,17.1,8.4,0.1,/,/,
COCCNCC(=O)Nc1ccc(CN2CCCCC2)cc1,-0.1,53.0*,1.8,-0.2,13.6,13.2,
CN(C)CC(C)(C)CNC(=O)C1CCN(Cc2ccccc2Cl)CC1,-0.1,62.8*,2.1,-0.3,-20.2,-1.5,
COc1ccc(-c2cnn3ccc(NCc4cccnc4)nc23)cc1OC,0.0,54.8*,17.0,1.0,2.6,5.0,
CC(C)NC(=O)CSc1nnc2c(n1)[nH]c1ccc(Br)cc12,0.2,4.5,0.4,0.6,/,/,
CS(=O)(=O)N1CCN(C2CCCCC2)CC1,0.3,58.2*,-5.2,-0.2,-1.1,-0.4,
CC(=O)NCC(c1cccs1)S(=O)(=O)c1ccc(C)cc1 (configuration not stated),1.9*,51.1*,-6.8,1.0,59.8*,-7.7,AS interf DR=>6.41
COc1ccc(CN2CCN(Cc3ccc(Br)cc3)CC2)cc1OC,-0.1,73.6*,17.3,-1.1,5.2,2.6,
O=C(CSCc1ccccc1Cl)N/N=C/c1ccc(F)cc1,0.0,-2.0,6.7,1.7,/,/,
O=C(c1cccc(Cl)c1)N1CCN(Cc2ccccc2F)CC1,0.1,59.2*,5.7,2.0,6.7,7.4,
Fc1ccccc1CN1CCN(Cc2ccc3ccccc3c2)CC1,0.6,74.9*,0.3,-1.4,-7.3,1.4,
SMILES,FBW7 activator,MITF inh,TEAD-YAP inh,GPR151 activ,MITF confirm,AlphaScreen intf2,others
COc1ccc(C(CNc2nnnn2-c2ccccc2)N2CCOCC2)cc1 (configuration not stated),0.0,51.3*,0.8,0.5,3.4,-0.3,
Cc1ccc(C2C(C#N)=C(N)N(N(C)C)C3=C2C(=O)CC(c2ccccc2)C3)cc1 (configuration not stated),0.1,7.5,3.2,1.9,/,/,
COc1cc(-c2nc3sc4c(c3c(=O)[nH]2)CCCC4)ccc1OC(=O)c1ccc(Cl)cc1,-0.3,-14.5,-1.8,0.6,/,/,
Cn1c(SCc2cc(=O)n3c(n2)sc2ccccc23)nnc1C(F)(F)F,-0.3,60.3*,-4.0,0.4,78.5*,-2.4,AS interf DR=>7.18
O=[N+]([O-])c1ccc(S(=O)(=O)N2CCN(Cc3ccccc3Br)CC2)cc1,-0.4,80.0*,-6.8,0.3,11.6,9.3,
O=C(O)CCC/C=C\C[C@H]1[C@@H](O)CC(=O)[C@@H]1/C=C/[C@@H](O)CCc1ccccc1,/,-11.1,/,0.0,/,/,
O=C1c2ccccc2C(=O)N1CCOc1ccccc1F,0.2,-1.3,-68.7,-3.3,/,/,
Cc1ccccc1Nc1c(C)c(C)nc2ncnn12,0.0,-5.9,-2.3,-0.4,/,/,
COc1ccc(N2CCN(C(=O)[C@@H](NS(=O)(=O)c3ccccc3F)C(C)C)CC2)cc1,-0.2,-12.0,0.4,-0.1,/,/,
COc1ccc(CN2CCN(C(=O)c3cccnc3)CC2)c(OC)c1OC,0.0,31.6,10.4,0.7,/,/,
Cc1ccc(C)c(NC(=O)Nc2ccc(Nc3nc(C)cc(N4CCOCC4)n3)cc2)c1,-0.1,9.6,-19.3,-0.7,/,/,
CC(=O)c1cccc(-c2nc(NCCCN3CCCC3=O)c3ncn(CCN4CCCC4=O)c3n2)c1,-0.1,-6.9,0.1,-1.1,/,/,
Cc1cc(C)c(OCCOCCNCCN)c(C)c1,0.0,70.5*,0.1,1.1,-0.7,7.5,
CN(C)C(=O)Cn1c(SCC(=O)Nc2ccc(N3CCCC3)cc2)nc2ccccc21,-0.2,8.7,15.4,0.6,/,/,
CSc1ccc(CN2CCN(Cc3cccnc3)CC2)cc1,0.5,85.8*,3.0,-0.3,16.2,16.7,
COc1ccc(C(=O)N(CCN(C)C)c2nc3c(OC)ccc(Cl)c3s2)cc1OC,0.1,-2.3,2.1,0.7,/,/,
Cc1cc(OCC(=O)NNC(=O)C(C)N2C(=O)c3ccccc3C2=O)cc(C)c1Cl (configuration not stated),1.7,8.8,18.0,0.0,/,/,
CN(C)N1C(N)=C(C#N)C(c2ccccc2Cl)C2=C1CCCC2=O (configuration not stated),0.1,11.1,4.8,-1.6,/,/,
O=C(CN1CCCCC1)Nc1c2c(nc3ccccc13)CCC2,-0.2,53.4*,1.8,-0.8,17.2,16.3,
CSc1ccc(CN(C)CCc2ccccn2)cc1,-0.1,68.2*,5.8,1.2,14.2,20.8,
COc1cccc(C(=O)COC(=O)CCCC(=O)Nc2ccc([N+](=O)[O-])cc2)c1,-0.1,62.1*,8.2,2.2,11.0,13.7,
CCOc1ccc(C2C(C#N)=C(N)N(c3ccc(Br)cc3)C3=C2C(=O)CCC3)cc1 (configuration not stated),0.0,7.5,2.9,-0.2,/,/,
